Among the data in the OligoGym collection are sensor-assay potency score (higher = more potent) values, retold here.
Also: reference of the scale not given here.

In the first assay the target is ADD2. Kind of assay: pooled miR-30 sensor sort-seq; sequence = guide strand. The note with it: shRNA.
Take TCGGTAGACACTGCTGATCTTG: the sensor-assay potency score (higher = more potent) was -0.972.
With TTGTTCTCGAATCTTGTTCCTC, the sensor-assay potency score (higher = more potent) was -0.198.
In the case of TTGGCTAGTCACTTTGAGCAGC, the sensor-assay potency score (higher = more potent) is -0.569.
On to TTTCTGTCTTCTTAGTACCTTC, for which the sensor-assay potency score (higher = more potent) is -0.453.
As for TTAGAGGTATCAACATCCGTGT, the sensor-assay potency score (higher = more potent) was -0.242.
Consider TTGTCTCTGCCTCCTTCGCTGG, for which the sensor-assay potency score (higher = more potent) is -1.43.
As for TTTCTCTCCATCAAGTTCTAGT, the sensor-assay potency score (higher = more potent) was -0.228.
The sequence TCAAGTTCTAGTTTCTTCCTCT displayed a sensor-assay potency score (higher = more potent) of 0.727.
Turning to TAGAGGTATCAACATCCGTGTC, the sensor-assay potency score (higher = more potent) is -1.2.
TAAATGTAGAGATAGCTCCATC: the sensor-assay potency score (higher = more potent) is -0.556.
Same read-out and setting: as for TTCTAGTTTCTTCCTCTCCACC, the figure is -1.02; as for TTTGTCTCTGCCTCCTTCGCTG, -0.0606.
Consider TTCACTGCAAGAAACTCCCTTA, for which the sensor-assay potency score (higher = more potent) is 0.39.
The same measure, in the same setting: as for TTGACCTCTGATTTAGTCTGAG, the figure is 0.252; as for TTGCTTGTTTCTGTCTTCTTAG, -0.81; as for TTTAGTTTTGAAGTGCCTGAGA, -0.472.
As for TTGATAGGCGTCATCATGGAGA, the sensor-assay potency score (higher = more potent) was -0.575.

The next assay concerns the target ADIPOR1. The description is as above. The note with it: shRNA.
Regarding TAGACGGTGTGAAAGAGCCAGG, the sensor-assay potency score (higher = more potent) is -1.
Turning to TTATTTTTAAAAGCACTTGGGA, the sensor-assay potency score (higher = more potent) is -0.469.
As to AAACTCTTCCATCTTCTCCATG, the sensor-assay potency score (higher = more potent) was -1.3.
As for TAGAAGGAATAATAGAGCCAGG, the sensor-assay potency score (higher = more potent) was -1.35.
In the case of TAGTCGTTGTCCTTTAGCCAGT, the sensor-assay potency score (higher = more potent) is -0.984.
Consider TTGCTCTTCTTCAGCTTTGGGT, for which the sensor-assay potency score (higher = more potent) is -0.543.
TGAATGACAATAGACGGTGTGA came in with a sensor-assay potency score (higher = more potent) of 0.0155.
Take TAGCAGATAGTCGTTGTCCTTT: the sensor-assay potency score (higher = more potent) was -0.519.
Regarding ATAATTAGAAGAGCAATCCCTG, the sensor-assay potency score (higher = more potent) is -1.25.
For ATGAAGTACATATTTGGTCTGA, the sensor-assay potency score (higher = more potent) is -0.176.
Take TCTCTGAATGACAATAGACGGT: the sensor-assay potency score (higher = more potent) was -0.907.
Consider TAATTAGAAGAGCAATCCCTGA, for which the sensor-assay potency score (higher = more potent) is -1.23.

The target in a further assay is ADORA2B. Described as above. Particulars: shRNA.
AAACTTTTATACCTGAGCGGGA: the sensor-assay potency score (higher = more potent) is -0.968.
For the sequence TTCATTCGTGGTTCCATCCCAG, the sensor-assay potency score (higher = more potent) was -0.119.
In the case of TTCACAATGAAAACCAGCCGTG, the sensor-assay potency score (higher = more potent) is -0.942.
In the case of TTTATTTTTCCATTGCCTCTAA, the sensor-assay potency score (higher = more potent) is 0.2.
As to TTGAAATATACCATGTAGCTCA, the sensor-assay potency score (higher = more potent) came out at 0.0522.
TTGACAACTGAATTGGCATGTG: the sensor-assay potency score (higher = more potent) was -0.143.
The same measure, in the same setting: as for TTAGAATCCATTCAAGCTGTTG, the figure is -0.667; as for TTTTGTGAAAAGTGTAGCGGAA, 0.0237.
Still for that read-out and setting: as for TAATCCACACAGTAAAAGCAGC, the figure is -1.13; as for TAGAAGTCAGTGCAGAAGCCCA, -0.856; as for TTTTCCACCATAAACAAGGCAG, -0.459.
